25 compounds from PubChem BioAssay (NCI) can be followed below.

Values joined by “and” are separate entries in the source; they are usually repeats but may differ in a detail not shown here. Equal values may be shown once. The panel holds about 83,000 compounds, 20% with a hit somewhere; the sample as a whole holds those more often.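 Each cell line was grown in a 96-well plate and treated with one concentration of compound for 48 hours. Values below 10 were considered active.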 Active and inactive are the calls of the source.

The assay relates to MDA-MB-468 breast. Briefly: NCI-60 one-dose screen, 48 h (100 = growth as untreated, 0 = no growth, -100 = all killed). The following applies: 10 µM unless noted.
Take `COc1cc(N2C(=O)[C@H](Cl)C2c2ccc(SC)cc2)cc(OC)c1OC` (stereo not given in full): the growth is -9.26% (active).

Turning to `CN(C)CCCn1c(=O)c2cc([N+](=O)[O-])ccc2c2cnc3[nH]ccc3c21`, the growth is 81.3% (inactive).

As to `Clc1ccc(-c2nnc(-c3cccc4ccccc34)o2)cc1`, the growth was 19.1% (inactive).

For the compound `O=C(Nc1ccccc1)OCC(CN1CCCCC1)OC(=O)Nc1ccccc1` (stereo not given), the growth was 59% (inactive) and 94.1% (inactive).

`CCn1c(=O)c(C(=O)NCCCO)c(O)c2ccccc21`: the growth was 112% (inactive).

In the case of `COc1ccc2c(c1)c(CC(=O)[Se]CC(=O)O)c(C)n2C(=O)c1ccc(Cl)cc1`, the growth was 86.9% (inactive).

Take `CSc1ccc2c(c1)N(CCC1CCCCN1C)c1ccccc1S2` (stereo not given): the growth is -10.2% (active).

For the compound `C=C(C)[C@@H]1CC[C@]2(C(=O)N3CCN(C)CC3)CC[C@]3(C)[C@H](CC[C@@H]4[C@@]5(C)CC[C@H](OC(=O)c6ccccc6C(=O)O)C(C)(C)[C@@H]5CC[C@]43C)[C@@H]12`, the growth is 107% (inactive).

`Cc1cc(C)c2c(n1)sc1c(Nc3ccc(Cl)cc3)ncnc12`: the growth is 19% (inactive).

In the case of `CCN(CC)c1nc(SCC(=O)Nc2nc3ccc(C)cc3s2)nc(-c2ccccc2)c1C#N`, the growth was 86.7% (inactive).

For `C/C(O)=C(\C=N\C(N)=S)C(=O)Nc1ccccc1`, the growth is 92.8% (inactive).

With `CCOC(=O)C1=NNC(c2ccc(Cl)cc2)C1C(=O)N1C(=S)NC(=O)C1CC(C)C` (stereo not given), the growth was 102% (inactive).

As to `BrC1=C(Br)C(Br)(Br)C(Br)=C1Br`, the growth is 97.7% (inactive).

With `CCOC(=O)c1c(-c2ccc(O)cc2)c(C#N)c2c(C#N)c(N)nn2c1N`, the growth is 35.2% (inactive).

Consider `O=C1/C(=C/c2ccc(F)cc2)Cc2ccccc21`, for which the growth was 96% (inactive).

For the compound `O=C1/C(=C/c2ccc(O)cc2)CSc2ccc(Cl)cc21`, the growth is 30.2% (inactive).

On to `COc1ccccc1/C=C/C1=C(C)CCC(c2ccccc2OC)C1C` (stereo not given), for which the growth was 29.7% (inactive).

As to `C[C@H](CCC(=O)NCc1ccc(C(=O)Nc2ccccc2N)cc1)[C@H]1CC[C@H]2[C@@H]3[C@@H](O)C[C@@H]4C[C@H](O)CC[C@]4(C)[C@H]3CC[C@]12C`, the growth is 71.2% (inactive).

Regarding `O=C(c1c(F)ccc(NS(=O)(=O)N2CC[C@@H](F)C2)c1F)c1c[nH]c2ncc(-c3cnc(C4CC4)nc3)cc12`, the growth is 54.7% (inactive).

`Cc1sc2nc(NCc3ccccc3Cl)[nH]c(=O)c2c1C`: the growth is 101% (inactive).

`CCOC(=O)C/C(C)=N\O`: the growth was 98.2% (inactive).

For the compound `Nc1nc2c(c(=O)[nH]1)C(c1ccc3c(c1)OCO3)C=C(C(=O)O)N2` (stereo not given), the growth was 107% (inactive).

Take `COc1cc2cc(Oc3ccc(NC(=O)Nc4ccc(Cl)c(Cl)c4)cc3)c(C)nc2cc1OCCN1CCCCC1`: the growth was 103% (inactive).

In the case of `Cc1ccc2nc(-[n+]3cc4ccccc4cc3C)ccc2c1`, the growth was -14.5% (active).

As for `CCOC(=O)C1OC1(c1ccccc1)c1ccccc1` (stereo not given), the growth was 104% (inactive).
